Records with an inconclusive call do not appear. The source made the active and inactive calls. Calls follow the shape of the dose curve; as a rule, active = well fitted curve in the direction sought with a large enough effect; inconclusive = small, poorly fitted or top-dose-only effect, or another doubt; inactive = no such curve, though single readings can be large; an effect the other way counts as inactive or inconclusive. Starred links: 1 amine or outer side, 2 acyl side, 3 side chain; linkers in the order of their positions; H or OH if unused. Positions of bridges follow the written chain, without caps; N, C: chain ends. Non-standard residues stand in square brackets, D forms with d. Residues, ends and D or L forms follow the SMILES beside them. Chains are numbered I, II in the order given. Actinocin(9to1) = Cc1c2oc3c(C)ccc(C(=O)[*:1])c3nc-2c(C(=O)[*:2])c(N)c1=O; NMeV = CN[CH](C(=O)O)C(C)C; Sar = CNCC(=O)O
What was measured:
[1] = qHTS of pediatric cancer cell lines to identify multiple opportunities for drug repurposing: Primary screen for Rh18 cells (AID 1347102); also: nearly all actives have a fitted effect of over 65% in size; also: potency is read from the fitted curve at half-maximal effect
Method in brief: (§1)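 Cells (500-1,000/well) rested 5 h, then received compounds for 48 h; metabolically active cells were measured by CellTiter-Glo luminescence. Final concentrations spanned up to 46 µM (MIPE, 11-point) or 0.59 nM-46 µM (NPC, 8-point) in primary screens, 11-point in follow-ups.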

[2] = qHTS of pediatric cancer cell lines to identify multiple opportunities for drug repurposing: Primary screen for OHS-50 cells (AID 1347103); also: nearly all actives have a fitted effect of over 40% in size; also: potency is read from the fitted curve at half-maximal effect
Method in brief: as §1

[3] = qHTS of pediatric cancer cell lines to identify multiple opportunities for drug repurposing: Primary screen for RD cells (AID 1347104); also: nearly all actives have a fitted effect of over 55% in size; also: potency is read from the fitted curve at half-maximal effect
Method in brief: (§2)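 Primary screen of approved and investigational compounds on cells in growth media at 37 degrees C, 5% CO2. MIPE set at 11-point and NPC set at 8-point dilutions; viability scored by ATP-based luminescence at 48 hours.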

[4] = qHTS of pediatric cancer cell lines to identify multiple opportunities for drug repurposing: Primary screen for control Hh wild type fibroblast cells (AID 1347106);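 also: a drop in luminescence marks cytotoxicity and a rise apparent proliferation; nearly all actives have a fitted effect of over 55% in size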
Method in brief: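 Viability after 48 h compound treatment at 37C, 500-1,000 cells/well, read as ATP luminescence with CellTiter-Glo. Primary screens used 11-point (MIPE, 0.78 nM-46 µM) or 8-point (NPC, 0.59 nM-46 µM) final concentrations; follow-up screens used 11-point dilutions.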

[5] = qHTS of pediatric cancer cell lines to identify multiple opportunities for drug repurposing: Primary screen for Rh41 cells (AID 1347108); also: nearly all actives have a fitted effect of over 70% in size; also: potency is read from the fitted curve at half-maximal effect;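 as to activity change, negative = cytotoxic: luminescence drop marks cytotoxic hits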
Method in brief: as §2

[6] = qHTS of pediatric cancer cell lines to identify multiple opportunities for drug repurposing: Confirmatory screen for NB1643 cells (AID 1347109); also: potency is read from the fitted curve at half-maximal effect; nearly all actives have a fitted effect of over 45% in size
Method in brief: as §1

[7] = qHTS of pediatric cancer cell lines to identify multiple opportunities for drug repurposing: Confirmatory screen for A673 cells (AID 1347110);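 also: cells exposed to compound for 48 h before the viability read; nearly all actives have a fitted effect of over 65% in size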; also: potency is read from the fitted curve at half-maximal effect
Method in brief: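 qHTS titration format: primary MIPE 0.78 nM-46 µM (11 pts), NPC 0.59 nM-46 µM; confirmation 11 pts. 48 h, CTG luminescence.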

[8] = qHTS of pediatric cancer cell lines to identify multiple opportunities for drug repurposing: Confirmatory screen for SK-N-MC cells (AID 1347111);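 also: potency is read from the fitted curve at half-maximal effect; cells exposed to compound for 48 h before the readout; nearly all actives have a fitted effect of over 70% in size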
Method in brief: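 Seed 500-1,000 cells/well; rest 5 h at 37 degrees C. Pin-transfer compounds, 11-point titration. Incubate 48 h. Add CellTiter-Glo, 15 min RT, read luminescence.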

[9] = qHTS of pediatric cancer cell lines to identify multiple opportunities for drug repurposing: Confirmatory screen for BT-12 cells (AID 1347112); also: potency is read from the fitted curve at half-maximal effect; nearly all actives have a fitted effect of over 55% in size
Method in brief: as §1

[10] = qHTS of pediatric cancer cell lines to identify multiple opportunities for drug repurposing: Confirmatory screen for LAN-5 cells (AID 1347113); also: nearly all actives have a fitted effect of over 65% in size; also: potency is read from the fitted curve at half-maximal effect
Method in brief: as §1

[11] = qHTS of pediatric cancer cell lines to identify multiple opportunities for drug repurposing: Confirmatory screen for NB-EBc1 cells (AID 1347115);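 also: cells exposed to compound for 48 h before the viability read; nearly all actives have a fitted effect of over 45% in size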; also: potency is read from the fitted curve at half-maximal effect
Method in brief: as §1

[12] = qHTS of pediatric cancer cell lines to identify multiple opportunities for drug repurposing: Confirmatory screen for BT-37 cells (AID 1347117); conditions: BT-37 pediatric cancer cells, viability; activity change, negative = cytotoxic: at 45.9 µM (top of the series); also: nearly all actives have a fitted effect of over 55% in size; also: potency is read from the fitted curve at half-maximal effect
Method in brief: as §1

[13] = qHTS of pediatric cancer cell lines to identify multiple opportunities for drug repurposing: Confirmatory screen for MG 63 (6-TG R) cells (AID 1347119)
Method in brief: as §1

[14] = qHTS of pediatric cancer cell lines to identify multiple opportunities for drug repurposing: Confirmatory screen for control Hh wild type fibroblast cells (AID 1347121); also: nearly all actives have a fitted effect of over 70% in size; also: potency is read from the fitted curve at half-maximal effect
Method in brief: as §1

[15] = qHTS of pediatric cancer cell lines to identify multiple opportunities for drug repurposing: Primary screen for MG 63 (6-TG R) cells (AID 1347105); also: nearly all actives have a fitted effect of over 50% in size; also: potency is read from the fitted curve at half-maximal effect
Method in brief: as §2

[16] = qHTS of pediatric cancer cell lines to identify multiple opportunities for drug repurposing: Confirmatory screen for DAOY cells (AID 1347114); also: nearly all actives have a fitted effect of over 65% in size; also: potency is read from the fitted curve at half-maximal effect
Method in brief: (§3)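 Viability measured as metabolically active cells via CellTiter-Glo luminescence following 48 hours of compound exposure, 11-point dilutions in confirmatory testing. 500-1,000 cells/well plated 5 hours before dosing; controls were DMSO and 2.3 µM bortezomib.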

[17] = qHTS of pediatric cancer cell lines to identify multiple opportunities for drug repurposing: Confirmatory screen for TC32 cells (AID 1347118); also: potency is read from the fitted curve at half-maximal effect
Method in brief: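 Luminescent CellTiter-Glo read-out of metabolically active TC32 cells after 48 h compound exposure. Primary: MIPE 11-point, 0.78 nM–46 µM; NPC 8-point, 0.59 nM–46 µM. Confirmatory: 11-point dilutions.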

[18] = qHTS of pediatric cancer cell lines to identify multiple opportunities for drug repurposing: Confirmatory screen for U-2 OS cells (AID 1347122)
Method in brief: as §1

[19] = qHTS of pediatric cancer cell lines to identify multiple opportunities for drug repurposing: Primary screen for Rh30 cells (AID 1347107); also: nearly all actives have a fitted effect of over 75% in size; also: potency is read from the fitted curve at half-maximal effect
Method in brief: as §1

[20] = qHTS of pediatric cancer cell lines to identify multiple opportunities for drug repurposing: Confirmatory screen for SJ-GBM2 cells (AID 1347116); also: nearly all actives have a fitted effect of over 60% in size; also: potency is read from the fitted curve at half-maximal effect
Method in brief: as §3

Compound | Potency [1] | Potency [2] | Potency [3] | Potency [4] | Potency [5] | Potency [6] | Potency [7] | Potency [8] | Potency [9] | Potency [10] | Potency [11] | Potency [12] | Potency [13] | Potency [14] | Potency [15] | Potency [16] | Potency [17] | Potency [18] | Potency [19] | Potency [20]
CO[C@@H]1[C@@H](O)[C@H](O)[C@@H](n2c3c(Cl)cccc3c3c4c(c5c6cccc(Cl)c6[nH]c5c32)C(=O)NC4=O)O[C@@H]1CO | 2090 nM (active) | 306 nM (active) | 2640 nM (active) | inactive | 2350 nM (active) | 1850 nM (active) | 827 nM (active) | 928 nM (active) | 4650 nM (active) | 1650 nM (active) | 1470 nM (active) | 827 nM (active) | 1310 nM (active) | inactive |  |  |  |  |  | 
O=C(Nc1cccc(Nc2ncc(Br)c(NCCc3cnc[nH]3)n2)c1)N1CCCC1 | 9350 nM (active) | 17200 nM (active) | 16600 nM (active) |  | 9350 nM (active) |  |  |  |  |  |  |  |  |  | 14800 nM (active) |  |  |  |  | 
Cc1c2oc3c(C)ccc(C(=O)NC4C(=O)NC(C(C)C)C(=O)N5CCCC5C(=O)N(C)CC(=O)N(C)C(C(C)C)C(=O)OC4C)c3nc-2c(C(=O)NC2C(=O)NC(C(C)C)C(=O)N3CCCC3C(=O)N(C)CC(=O)N(C)C(C(C)C)C(=O)OC2C)c(N)c1=O (stereo not drawn) (I: TVP[Sar][NMeV] / II: TVP[Sar][NMeV]; ester I:1-I:C, II:1-II:C; linker I:N-II:N via Actinocin(9to1); configuration not given here) | 1870 nM (active) | 1 nM (active) | 1 nM (active) |  | 1 nM (active) |  | 14.7 nM (active) | 7.4 nM (active) | 29.3 nM (active) | 2.3 nM (active) |  | 2.6 nM (active) |  | inactive |  | 36.9 nM (active) |  |  |  | 
C[C@@H](Oc1ccc2[nH]nc(C=Cc3cnn(CCO)c3)c2c1)c1c(Cl)cncc1Cl | 5900 nM (active) | 7690 nM (active) | 18700 nM (active) |  | 14800 nM (active) | 657 nM (active) | 1310 nM (active) | 2610 nM (active) | 23300 nM (active) | 827 nM (active) | 13100 nM (active) | 18500 nM (active) | 737 nM (active) | 13100 nM (active) | 18700 nM (active) | 18500 nM (active) | 2330 nM (active) | 2080 nM (active) |  | 
Cc1nc(NC(=O)N2CCC[C@@H]2C(N)=O)sc1-c1ccnc(C(C)(C)C(F)(F)F)c1 | 3720 nM (active) | 485 nM (active) | 372 nM (active) |  | 4180 nM (active) |  | 16500 nM (active) | 5220 nM (active) |  | 2930 nM (active) | 16500 nM (active) |  | 6570 nM (active) | inactive | 1180 nM (active) | inactive |  |  |  | 
CC(C)(O)[C@H]1CC[C@@](C)([C@H]2[C@@H](O)C[C@@]3(C)[C@@H]4C[C@H](O[C@@H]5O[C@H](CO)[C@@H](O)[C@H](O)[C@@H]5O)[C@H]5C(C)(C)[C@@H](O[C@@H]6OC[C@@H](O)[C@H](O)[C@@H]6O)CC[C@@]56C[C@@]46CC[C@]23C)O1 | inactive | inactive |  | inactive |  |  |  |  |  |  |  |  |  |  | inactive |  |  |  | inactive | 
Cc1cnc(NC(=O)Nc2cc(Br)c(C)cc2OC[C@@H]2CNCCO2)cn1 | inactive | 1370 nM (active) | inactive | inactive | inactive |  |  |  |  |  |  |  |  |  |  |  |  |  |  | 
C=C1C(=CC=C2CCC[C@]3(C)[C@@H]([C@H](C)CCCC(C)(C)O)CC[C@@H]23)C[C@@H](O)C[C@@H]1O | 5260 nM (active) | 7690 nM (active) | 9350 nM (active) |  | 5900 nM (active) |  | inactive |  |  | inactive | 2610 nM (active) | inactive |  | inactive | 11800 nM (active) |  |  |  |  | inactive
O=C1NC(=O)C(=Cc2ccc3nccc(-c4ccncc4)c3c2)S1 | 469 nM (active) | 38.5 nM (active) | 372 nM (active) |  | 590 nM (active) |  | 4650 nM (active) |  |  |  | inactive |  | 1040 nM (active) |  | 74.3 nM (active) | 8270 nM (active) | inactive | 2610 nM (active) | 1480 nM (active) | 
O=C(O)C[C@H](O)C[C@H](O)C=Cc1c(C2CC2)nc2ccccc2c1-c1ccc(F)cc1 | 4690 nM (active) | 3060 nM (active) | 18700 nM (active) |  | 4690 nM (active) |  | 2330 nM (active) | 4650 nM (active) |  |  | inactive |  |  | inactive | 1480 nM (active) | 1470 nM (active) |  |  |  | 
CC(Cc1ccc(O)c(O)c1)(NN)C(=O)O (stereo not drawn) | inactive | inactive |  | inactive |  |  |  |  |  |  |  |  |  |  | inactive |  |  |  |  | 
O=C(C=Cc1ccc(CN(CCO)CCc2c[nH]c3ccccc23)cc1)NO | 105 nM (active) | 243 nM (active) | 372 nM (active) |  | 372 nM (active) |  | 369 nM (active) |  | 1170 nM (active) |  |  |  |  |  | 590 nM (active) | 261 nM (active) |  |  | 1180 nM (active) | 
COc1ccc(Nc2cc(-c3cnc(N)nc3)nc(N3CCOCC3)n2)cn1 | 6620 nM (active) | 385 nM (active) | 4180 nM (active) |  | 2960 nM (active) |  | 9270 nM (active) | 6570 nM (active) |  | 2330 nM (active) |  | 10400 nM (active) | 1310 nM (active) | inactive | 3720 nM (active) |  | 3690 nM (active) | 9270 nM (active) | 5900 nM (active) | 
COc1ccc(C=Cc2cc(OC)c(OC)c(OC)c2)cc1NC(=O)[C@H](N)CO | inactive | 13.7 nM (active) | 6.6 nM (active) |  |  |  | 104 nM (active) | 117 nM (active) | 117 nM (active) | 414 nM (active) | 52.2 nM (active) | 73.7 nM (active) | 46.5 nM (active) | inactive |  |  | 46.5 nM (active) |  | inactive | 827 nM (active)

Reference: PubChem BioAssay (NCATS)
